Measurements: the supplement of paper PMC6555819

How the values were obtained:
Test in all cases: PBM binding z-score (relative to random genomic background probes); higher = stronger binding; sequences stand for … in GC…GCGATTGACAGCGTAGAATGAAGG
[1] = test system: PPARg:RXRa DBDmut IVT, anti-RXR (DBD mutation: RXRa K156A/R161A, NR concentration 270 nM, RXRa partner concentration 90 nM)
Outline: (§1)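 Ligand-free nuclear receptor dimers were applied to custom Agilent 4×180K protein-binding microarrays whose double-stranded probes carried direct-repeat seeds, single-nucleotide variants, half-site ablations and random human genomic background sequences in 34-nt variable regions. Incubation lasted 1 h. Binding z-scores were computed against the random background probes from regression-normalized fluorescence.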

[2] = test system: PPARg:RXRa IVT, anti-PPARg (NR concentration 270 nM, RXRa partner concentration 90 nM)
Outline: as §1

[3] = test system: PPARg DBDmut:RXRa IVT, anti-PPARg (DBD mutation: PPARg1 K132A/R137A, NR concentration 270 nM, RXRa partner concentration 90 nM)
Outline: as §1

[4] = test system: PPARg DBDmut IVT, anti-PPARg (DBD mutation: PPARg1 K132A/R137A, NR concentration 270 nM)
Outline: as §1

[5] = test system: PPARg homodimer (NR concentration 180 nM)
Outline: as §1

[6] = test system: PXR:RXRa (NR concentration 270 nM, RXRa partner concentration 90 nM)
Outline: as §1

[7] = test system: PXR homodimer (NR concentration 270 nM)
Outline: as §1

[8] = test system: RARa:RXR (NR concentration 270 nM, RXRa partner concentration 90 nM)
Outline: as §1

[9] = test system: RARa homodimer (NR concentration 270 nM)
Outline: as §1

[10] = test system: RARb:RXRa (NR concentration 270 nM, RXRa partner concentration 90 nM)
Outline: as §1

[11] = test system: RARb homodimer (NR concentration 270 nM)
Outline: as §1

[12] = test system: RARg:RXRa (NR concentration 270 nM, RXRa partner concentration 90 nM)
Outline: as §1

[13] = test system: RARg homodimer (NR concentration 270 nM)
Outline: as §1

[14] = test system: RXRa DBDmut IVT, anti-RXR (DBD mutation: RXRa K156A/R161A, NR concentration 90 nM)
Outline: as §1

[15] = test system: RXRa homodimer (NR concentration 180 nM)
Outline: as §1

[16] = test system: THRa:RXRa (NR concentration 90 nM, RXRa partner concentration 90 nM)
Outline: as §1

[17] = test system: THRa homodimer (NR concentration 90 nM)
Outline: as §1

[18] = test system: VDR homodimer (NR concentration 270 nM)
Outline: as §1

Sequence	PBM binding z-score [1]	PBM binding z-score [2]	PBM binding z-score [3]	PBM binding z-score [4]	PBM binding z-score [5]	PBM binding z-score [6]	PBM binding z-score [7]	PBM binding z-score [8]	PBM binding z-score [9]	PBM binding z-score [10]	PBM binding z-score [11]	PBM binding z-score [12]	PBM binding z-score [13]	PBM binding z-score [14]	PBM binding z-score [15]	PBM binding z-score [16]	PBM binding z-score [17]	PBM binding z-score [18]
GCTATTAGTTGAAAGGGCCACCGAATGATTCTCG	0.635	-0.116	0.0939	-0.248	0.586	-0.34	-0.184	-0.0438	0.309	1.02	1.19	0.331	0.583	0.436	0.34	0.0196	-0.402	0.169
ATACCACGGTGATCGTGAGGTCGTTGATACTAAC	-0.0691	0.808	0.255	0.824	0.823	1.6	0.891	1.57	0.137	0.885	1.47	0.858	0.379	0.514	1.1	2.65	2.42	2.44
CCTTACGGGTAACTGACAGGTTATAGCATTTGGA	1.03	0.095	-0.022	-0.575	0.529	0.109	-0.252	0.585	0.214	0.274	0.321	0.742	0.501	0.0265	0.525	0.456	-0.293	-0.157
ATCGAAAGGTCGACGAGGTGAGCATACACCGTTT	0.211	2.48	1.06	0.825	1.88	2.91	0.446	3.9	0.74	3.9	2.94	4.4	4.53	1	4.49	3.75	1.18	0.518
ACTATTAGTTGAGACGAGGGCAAGCGATAGGTTG	0.296	0.365	0.712	0.625	0.663	1.05	0.306	0.73	0.56	0.659	1.06	0.352	0.635	0.63	0.484	2.28	0.357	0.593
ATCGAAAGGTGGTGAGGTGAGTATACAGAAAGGC	-0.246	0.807	0.968	1.51	0.911	0.257	0.574	0.614	0.646	0.849	1.13	0.717	0.846	-0.654	0.748	1.8	1.23	0.366
ACAAGTTGGTCAGCTGAGGTCACACACAATTCGG	1.87	2.89	0.789	1.03	2.69	5.44	2	4.44	1.01	3.65	4.58	4.2	3.99	2.18	4.19	5.13	5.16	3.37
AGACTGAGGTTATACGTAGATCAGGGAAGAAAGT	0.425	0.435	0.201	0.0103	0.623	1.09	0.133	1.68	0.064	1.46	0.864	1.64	1.03	1.44	2.09	2.01	0.684	0.49
CTCGAAAGGTCGTACTCAGGTGAGTATACCAAAC	1.03	1.95	0.751	1.1	2.32	3.69	0.0401	4.62	0.162	3.75	2.52	4.96	3.87	2.42	4.91	3.89	0.987	1.47
CCGACTGGGGCGAGGTTACCATAACGCACAGCCA	0.314	0.726	-1.05	-1.46	0.254	0.372	-0.517	1.1	-0.00275	0.965	0.887	0.854	0.545	-0.326	1.39	1.55	0.408	0.294
CCTTACGGGTCACGAGGTTCTAGCACGACGAGCG	4.32	5.09	0.979	-0.156	2.86	4.06	-0.111	5.48	0.989	4.41	3.27	5.61	5.78	1.49	6.58	3.25	0.28	1.86
ATTTCTAGGTAAGACTCAGTTCAGTGAAGAACGC	4.54	2.6	1.64	1.76	1.66	1.39	1.8	0.607	2.29	0.674	0.518	0.801	0.283	0.956	0.351	0.941	0.851	2
TCTTGTAGATCAATGGAGGTTAAGAAAGTGCGCT	2.04	1.57	0.0784	1.12	-0.199	2.58	0.0457	1.16	0.49	0.504	0.785	0.419	0.147	0.79	0.919	2.03	-0.299	0.227
AGTCAAAGTGCACTAGGTAACGTAAGATTCAGCT	1.83	3.56	0.58	-0.0287	0.167	0.215	0.189	0.315	-0.372	1.53	0.614	0.916	1.26	0.965	0.453	0.43	-0.285	0.442
ATCGCTAGGTAAAGATAGTTCAGTGAATGCAAAT	-0.327	-0.329	0.673	0.059	0.116	0.306	0.193	0.173	0.336	0.139	0.559	0.136	0.387	-0.61	-0.287	0.234	-0.407	-0.0178
